PubChem BioAssay (NCI)
“And” between values parts separate entries of the source, which are not always exact repeats. Equal values may be shown once. About 83,000 compounds went through this panel and 20% of them were active in at least one assay; those are over-represented in the sample as a whole.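 Compound tested at a single concentration for 48 hours in 96-well plates; a percent growth value below 10 was scored as active.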 A number with no mark means an inactive call. The source made the active and inactive calls.

The molecules below were run on HOP-92 NSCLC (assay: NCI-60 one-dose screen, 48 h (100 = growth as untreated, 0 = no growth, -100 = all killed)). Conditions: 10 µM unless noted.

Row | SMILES | growth
1 | COc1ccc(C/C(C)=C(/c2ccc(OCCN3CCCC3)cc2)c2ccc(OC(=O)NCc3ccccc3)cc2)cc1 | 66.2%
2 | CCN(CC)CCOc1ccc(/C(=C(\Cl)c2ccccc2)c2ccccc2)cc1 | 30.6% and 83.7%
3 | Cc1ccc(/C=C2\COc3ccc(O)c(O)c3C2=O)cc1 | -18% (active)
4 | COc1ccc2c(c1)oc1c(C)c3c(c(C)c12)C(=O)N(Nc1ccccc1)C3=O | 100%
5 | CCC(=C(c1ccc(OCCCN(C)C)cc1)c1ccc(OCCCN(C)C)cc1)c1ccc(Cl)cc1 | -80% (active)
6 | CCOC(=O)c1c(-c2ccc(C)cc2)c(C#N)c(=O)n(-c2cccc(C(F)(F)F)c2)c1N | 90.9%
7 | S=c1nc(CS)[nH]c2ccccc12 | 96.8%
8 | O=C(N/N=C/c1ccc(O)cc1O)c1cccc(Nc2ccnc(C(F)(F)F)c2)c1 | 44.1%
9 | CCN(CC)CCCN1C(=O)c2c(c(C)c3c(oc4cc(OC)ccc43)c2C)C1=O | 87.3%
10 | Cc1ccc(NC(=O)c2ccc(CN3CCN(C)CC3)cc2)cc1Nc1nccc(-c2cccnc2)n1 | 56.3% and 66.4%
11 | COc1cc(/C=C2/C=C(c3ccc(C(C)(C)C)cc3)N(CCc3ccc(S(N)(=O)=O)cc3)C2=O)cc(OC)c1OC | 23%
12 | O=c1c(/C=C/c2ccco2)nnc2sc(Nc3ccc(Cl)cc3)nn12 | 89.2%
13 | Nc1[nH]nc(Nc2ccccc2)c1-c1nc2ccccc2s1 | -15.8% (active)
14 | CCCCCCCCn1ccc2cc(NC(=O)CN3CCN(c4nc(C)cc(N5CCCCC5)n4)CC3)ccc21 | 102%
15 | CC/C(=C(/c1ccc(O)cc1)c1ccc(OCCN2CCCCCC2)cc1)c1ccc(Cl)cc1 | 69.5%
16 | C=C(C)[C@@H]1CC[C@]2(C(=O)N3CCN(C)CC3)CC[C@]3(C)[C@H](CC[C@@H]4[C@@]5(C)CC(CCCNC(C)=O)(CCCNC(C)=O)[C@H](OC(C)=O)C(C)(C)[C@@H]5CC[C@]43C)[C@@H]12 | 98.2%
17 | CCN(c1cc(-c2ccc(CN3CCC(/C=C/S(=O)(=O)c4ccccc4)CC3)cc2)cc(C(=O)NCc2c(C)cc(C)[nH]c2=O)c1C)C1CCOCC1 | 24.3%
18 | Nc1nc(N)c2c(n1)NC(c1ccc(Cl)cc1)CC(c1cccc(Nc3ccncc3)c1)=N2 (stereo not drawn) | 48.5%
19 | C=C(c1ccc(C(=O)O)cc1)c1cc2c(cc1C)C(C)(C)CCC2(C)C | 68.4%

Row | SMILES | growth
20 | O=C1OCC2=C1C(c1cccc([N+](=O)[O-])c1)c1cc3c(cc1N2CCO)CCC3 (stereo not drawn) | 51.4%
21 | CCN(CC)/C([O-])=c1\cccc\c1=C1\N=C(c2ccccc2)N=C1[n+]1ccc(-c2ccccc2)cc1 | 86.7%
22 | Cc1nc(-n2[nH]c(=O)ccc2=O)sc1N=Nc1ccccc1 | 96.6%
23 | Cc1ccc(-c2nc3nc(-c4ccccc4)nc(N4CCCNCC4)c3o2)cc1 | -33.5% (active)
24 | O=C([C@H]1C[C@H]1c1ccc(S(F)(F)(F)(F)F)cc1)N1CCN(c2cc(Cl)ccc2C(F)(F)F)CC1 | 88.3%
25 | OB(O)c1ccsc1-c1nc2ccc3[nH]ncc3c2c2c1CCCC2 | 65.3%
26 | CC[C@]12CN3CCc4c([nH]c5ccccc45)[C@@](C(=O)OC)(c4cc5c(cc4OC)N(C)[C@H]4[C@@](O)(C(=O)OC)[C@H](OC(C)=O)[C@]6(CC)C=CCN7CC[C@]54[C@@H]76)CC(C3)[C@H]1O2 (stereo partly drawn) | 9.26% (active)
27 | COC(=O)N/N=C/c1c[n+]([O-])c2ccccc2[n+]1[O-] | 96.5%
28 | Cn1ccnc1CN1CCSC(C(=O)Nc2ccccc2)C1 (stereo not drawn) | 88.7%
29 | CCNC(=O)Oc1ccc(/C(=C(/C)Cc2ccc(OC)cc2)c2ccc(OCCN(CC)CC)cc2)cc1 | 43.3%
30 | Cc1ccc(-c2nc(C#N)c(S(=O)(=O)N(C)C)o2)cc1 | 103%
31 | COCCn1cc(-c2nc(-c3cn(CCOC)c4ncccc34)cs2)c2ccccc21 | 66.4%
32 | Nc1nc2ccccc2c2c(=O)c3ccc(Cl)cc3sc12 | 84.1%
33 | CC[C@]1(O)CC2CN(CCc3c([nH]c4ccccc34)C(C(=O)OC)(c3cc4c(cc3OC)N(C=O)[C@H]3[C@@](O)(C(=O)OC)[C@H](OC(C)=O)[C@]5(CC)[C@@H]6C[C@@H]6CN6CC[C@]43[C@@H]65)C2)C1 (stereo partly drawn) | -0.4% (active)
34 | CN1CCN(CCCN2c3ccccc3Sc3ccc(Cl)cc32)CC1 | 48.1% and 29.4%
35 | Nc1ncc(-c2ccc3ncnc(N4CCc5ccc(Cl)cc54)c3c2)cc1C(F)(F)F | -7.6% (active)
36 | CC(C)(C)c1cc(NC(=O)Nc2ccc(-c3cn4c(n3)sc3cc(OCCN5CCOCC5)ccc34)cc2)no1 | -2.21% (active) and -1.85% (active)
37 | CC1(Cc2ccccc2)CC2=C(C(=O)O1)C(c1ccccc1)NC(=O)N2 (stereo not drawn) | 77%
38 | COc1cc(C=O)ccc1Oc1ccc([N+](=O)[O-])cc1[N+](=O)[O-] | 78.8%
